# Target: Glucose transporter (Leishmania mexicana) (UniProt O61059)
# Assay: ST_JUDE_LEISH: Cytotoxicity at 2uM final concentration against transgenic Leishmania Mexicana promastigotes LmGT2 that are glucose transport deficient and complemented with the L. Mexicana glucose transporter 2. Activity is measured by DNA content using SYBR green in vitro
# Format: functional
row,Compound,inhibition [%]
1,O=C(Nc1ccc(Cl)cc1)Nc1cccc(-c2cccc(-c3nc4ccccc4[nH]3)c2)c1,-0.65
2,COc1cc(Cc2cnc(N)nc2N)c2c(c1OC)OC(C)C=C2 (stereo not given),2.25
3,Fc1ccc2[nH]c(-c3ccc(-c4ccc(CN5CCN(CCN6CCOCC6)CC5)cc4)s3)nc2c1,1.83
4,Cc1cc(-c2c[nH]c3ncc(-c4cccc5ncccc45)cc23)ccc1C(=O)O,0.66
5,Cc1ccc(NC(=O)c2ccc3ncccc3c2)cc1OC1CCN(C(C)C)C1 (stereo not given),9.34
6,Cc1cc(NCCC(=O)Nc2ccccc2)nc(NCCc2cccs2)n1,-0.18
7,O=C(Nc1ccc(Cn2ncc(N3CCCNCC3)c(Cl)c2=O)cc1)Nc1cccc(C(F)(F)F)c1,-2.08
8,Clc1ccc(CNc2nc(NCCc3c[nH]cn3)nc(N3CCCC4CCCCC43)n2)cc1 (stereo not given),3.89
9,CC(=O)Nc1nc(N)c2c(ccc3c2ccn3CC(C)C)n1,-0.95
10,Oc1ccc(Nc2nc(NCC3CCCO3)c3ccccc3n2)cc1 (stereo not given),1.86
11,O=[N+]([O-])c1ccccc1C=NN=c1cc[nH]c2ccccc12,-0.01
12,COc1cccc(-c2cc(-c3ccc(NC(=O)c4ccccc4)cc3)c3c(N)ncnc3n2)c1,-2.31
13,CN1CCC(Oc2cc(NC(=O)Nc3ccc(-c4ccncc4)c(C(F)(F)F)c3)ccc2Cl)CC1,7.11
14,CS(=O)(=O)c1ccccc1CNC(=O)c1ccc(-c2ccc(-c3nc4cc(C(F)(F)F)ccc4[nH]3)s2)cc1,0.84
15,O=C(C=Cc1ccc(Cl)c(Cl)c1)NC1CCN(CCc2ccccc2)CC1,-4.41
16,COc1ccc2ncc(F)c(CCN3CCC4(CC3)COC(c3cc5c(cn3)OCCO5)=N4)c2n1,-0.24
17,Nc1c2ccccc2nc2ccc(Cl)cc12,9.04
18,COc1ccc(C2N=C(N)N=C(N)N2c2ccc(Cl)cc2)cc1OC (stereo not given),2.93
19,CS(=O)(=O)c1ccc(CCNCc2ccc(-c3ccc(CN(C(=O)c4ccco4)C4CCN(Cc5ccccc5)CC4)cc3)nc2)cc1,4.41
20,Cc1ccc(NC(=O)c2c(C)noc2-c2snnc2C)cc1,3.02

row,Compound,inhibition [%]
1,Cc1c(CCc2cccc(F)c2F)[nH]c2ccccc2c1=O,0.83
2,O=C(NCc1ccc(C(F)(F)F)cc1)c1cccc(-c2nnc(-c3cccc(-c4cncnc4)c3)o2)c1,4.68
3,Cc1ccc(C(=O)Nc2cccc(CN3CCCN(Cc4ccc(O)cc4)CC3)c2)cc1,-7.6
4,COCC(C)n1c(C)cc(C(=O)CSc2nnc(Nc3ccccc3)s2)c1C (stereo not given),-0.94
5,Cc1ccccc1C1CCN(C2CCC(NC(=O)/C=C/c3cccc(C(F)(F)F)c3)CC2)CC1 (stereo not given),2.39
6,CN(C)CCOc1cc(NC(=O)c2ccc(-c3ccc(Cl)cc3Cl)cc2)ccc1-c1ccccc1,-0.43
7,Cc1cc(I)ccc1Nc1nc2nonc2nc1Nc1ccc(I)cc1C,9.11
8,CCCCn1c(C(C)Oc2ccc(Cl)cc2Cl)nc2cc(S(N)(=O)=O)ccc21 (stereo not given),-1.84
9,CC1(C)NC(N)=NC(=N)N1OCCCNC(=O)c1ccc([N+](=O)[O-])cc1,3.92
10,CCc1cc2c3c(N)nc(N)nc3ccc2n1C(CC)CC,65.2
11,N#Cc1ccc2[nH]cc(-c3cn4cc(SC5CCCC5)ccc4n3)c2c1,1.09
12,COc1cc(Cc2cnc(N)nc2N)cc(OCc2cccc(C(=O)O)c2)c1OC,1.03
13,Cc1cc(C)cc(N2C(N)=NC(N)=NC2(C)C)c1,5.97
14,Cc1ncsc1CCN1C(=O)CC2(C1=O)C(=O)N(Cc1ccccc1)c1ccc(Cl)cc12 (stereo not given),-1.17
15,CN(C)CCCn1c(C(=O)OC(c2ccccc2)c2ccccc2)cc2cc(OCc3ccccc3)ccc21,-2.32
16,CC(C(=O)N1CCCC1)N1CCN(S(=O)(=O)c2ccc(C(C)(C)C)cc2)CC1 (stereo not given),4.07
17,CC(Cc1ccc(CN(CC(N)=O)Cc2ccc(CC(C)NCCc3cccc(Cl)c3)cc2)cc1)NCCc1cccc(Cl)c1 (stereo not given),7.2
18,Cc1cc(NC(=O)c2coc3cc(F)c(N4CC(C)N(C)C(C)C4)cc23)cnc1-c1ccc(C#N)cc1 (stereo not given),-1.53
19,COc1ccccc1/C=C/C(=O)N(C)C1CCN(CCCCCNC(=O)/C=C/c2ccc(Cl)c(Cl)c2)CC1,5.48
20,Cc1ccccc1-c1cc(=O)c2cc(NC(=O)c3cccs3)ccc2o1,-8.62

# Reference: ChEMBL document CHEMBL3433997, “St. Jude Leishmania screening dataset” (2016)
